Source: PubChem BioAssay (NCATS)
Inconclusive results are not listed. The source made the active and inactive calls. Unless noted, calls come from the whole dose curve; as a rule, active = well fitted curve in either direction with a large enough effect (not every such curve was filed as active); inconclusive = small, poorly fitted or top-dose-only effect, or another doubt; inactive = flat fitted curve, though single readings scatter.

Legend:
[1] = target: Lysosomal acid glucosylceramidase (Homo sapiens) (UniProt P04062); test: Glucocerebrosidase-p2 (AID 348; in the data active = potency below about 10 µM; note: potency is the fitted concentration of half-maximal effect); details: purified GBA, blue fluorogenic substrate, 40 min
Chain of Lysosomal acid glucosylceramidase (Homo sapiens) (P04062 whole entry, looked up): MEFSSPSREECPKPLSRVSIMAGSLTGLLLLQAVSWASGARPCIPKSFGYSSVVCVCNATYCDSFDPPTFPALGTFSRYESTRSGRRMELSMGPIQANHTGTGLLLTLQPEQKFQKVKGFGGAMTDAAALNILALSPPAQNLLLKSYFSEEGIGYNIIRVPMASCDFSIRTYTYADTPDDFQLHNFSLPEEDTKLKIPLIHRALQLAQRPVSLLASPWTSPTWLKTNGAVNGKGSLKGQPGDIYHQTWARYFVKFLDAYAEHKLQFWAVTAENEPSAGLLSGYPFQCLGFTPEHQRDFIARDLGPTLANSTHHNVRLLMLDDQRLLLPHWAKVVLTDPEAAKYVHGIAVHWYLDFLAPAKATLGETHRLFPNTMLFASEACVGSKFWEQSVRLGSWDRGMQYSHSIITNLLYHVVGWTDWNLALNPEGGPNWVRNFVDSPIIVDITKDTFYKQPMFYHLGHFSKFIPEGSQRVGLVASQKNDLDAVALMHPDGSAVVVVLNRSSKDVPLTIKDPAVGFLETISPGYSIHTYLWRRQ
Outline: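 Compounds titrated from 0.6 nM upwards against 0.2 nM enzyme in pH 5.9 citric acid/KH2PO4, taurocholate, tween-20; blue fluorogenic substrate 80 uM, 40 min room temperature, stopped and read Ex 365/Em 440 for AC50.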

[2] = AP1 Signaling Pathway (AID 357); details: ME-180 AP-1-bla reporter, EGF-induced, beta-lactamase ratio, 5 h; at 7.69 µM (top of the series) unless noted;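 note: ME-180 reporter cells stimulated with EGF at its EC50 level; % is set by controls: 0 for no effect and ±100 for the full control effect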
Outline: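 Beta-lactamase reporter under AP-1 response element, ME-180 background. Stimulus: EC50 EGF. Compound exposure 5 h, 37 °C. Detection: CCF4, 2.5 h RT, 460/530 nm. Values: AC50 from titration.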

[3] = target: Cytochrome P450 1A2 (Homo sapiens) (UniProt P05177); test: p450-cyp1a2 (AID 410; calls by dose curve; note: potency is the fitted concentration of half-maximal effect;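 for activity change, negative = inhibition: -100% = full effect of reference inhibitor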); details: recombinant CYP1A2, luciferin-ME demethylation, luminescence; series mostly up to 57 µM
Chain of Cytochrome P450 1A2 (Homo sapiens) (P05177 whole entry, looked up): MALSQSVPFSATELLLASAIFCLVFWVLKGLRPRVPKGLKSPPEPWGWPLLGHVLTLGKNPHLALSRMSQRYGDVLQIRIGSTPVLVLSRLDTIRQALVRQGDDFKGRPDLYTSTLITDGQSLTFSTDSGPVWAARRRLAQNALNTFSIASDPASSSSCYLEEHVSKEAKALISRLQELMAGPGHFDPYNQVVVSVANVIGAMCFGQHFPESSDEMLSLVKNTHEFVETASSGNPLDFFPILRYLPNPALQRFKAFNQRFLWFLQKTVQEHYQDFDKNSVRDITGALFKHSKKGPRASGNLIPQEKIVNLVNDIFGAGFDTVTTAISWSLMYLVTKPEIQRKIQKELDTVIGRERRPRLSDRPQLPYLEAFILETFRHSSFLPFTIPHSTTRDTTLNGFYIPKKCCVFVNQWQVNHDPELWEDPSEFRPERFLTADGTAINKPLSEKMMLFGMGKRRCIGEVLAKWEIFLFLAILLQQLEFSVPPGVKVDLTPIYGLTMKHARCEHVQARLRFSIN
Outline: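 Human CYP1A2 (20nM) demethylated Luciferin-ME at its Km (100uM) in 100mM KPO4. After 10 min compound preincubation, NADPH regeneration ran the reaction 60 min at room temperature. Luciferin was read by luminescence, normalized to 57 uM furafylline.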

[4] = NFAT Signaling Pathway (AID 444); details: Jurkat NFAT-bla M1, carbachol, beta-lactamase ratio, 5 h; at 7.69 µM (top of the series) unless noted;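 note: carbachol stimulus at about its EC50 of 1 µM final; % is set by controls: 0 for no effect and ±100 for the full control effect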
Outline: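 Read-out: CCF4 FRET ratio (460 nm/530 nm) after 1 h RT dye loading, used for %activity and AC50 from titration series. Cells: Jurkat NFAT-β-lactamase/M1 line, treated with compound plus 1 uM carbachol for 5 h, 37 °C.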

[5] = Stat Signaling Pathway (AID 446); details: ME-180 SIE beta-lactamase reporter, IL-6 stimulated, 5 h; at 7.69 µM (top of the series) unless noted;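 note: ME-180 cervical cancer cells given 40 pM IL-6 alongside compound; SIE-controlled beta-lactamase reporter measured as 460/530 nm FRET emission ratio; % is set by controls: 0 for no effect and ±100 for the full control effect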
Outline: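 ME-180 SIE-bla cells; overnight plating; cpd + IL-6 40 pM, 5 h, 37 C; LiveBLAzer 2.5 h RT; 460/530 nm emission ratio. Normalized to 300 pM IL-6 and 125 nM JAK inhibitor controls.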

[6] = target: Glucocorticoid receptor (Homo sapiens) (UniProt P04150); test: GR-GFP Redistribution (AID 450;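 active = compounds whose dose series gives a full or clear partial fitted curve of increased nuclear translocation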; note: potency is the fitted concentration of half-maximal effect); details: U2OS GR-GFP nuclear translocation, laser cytometry, 2 h
Chain of Glucocorticoid receptor (Homo sapiens) (P04150 whole entry, looked up, the tested form may be a part): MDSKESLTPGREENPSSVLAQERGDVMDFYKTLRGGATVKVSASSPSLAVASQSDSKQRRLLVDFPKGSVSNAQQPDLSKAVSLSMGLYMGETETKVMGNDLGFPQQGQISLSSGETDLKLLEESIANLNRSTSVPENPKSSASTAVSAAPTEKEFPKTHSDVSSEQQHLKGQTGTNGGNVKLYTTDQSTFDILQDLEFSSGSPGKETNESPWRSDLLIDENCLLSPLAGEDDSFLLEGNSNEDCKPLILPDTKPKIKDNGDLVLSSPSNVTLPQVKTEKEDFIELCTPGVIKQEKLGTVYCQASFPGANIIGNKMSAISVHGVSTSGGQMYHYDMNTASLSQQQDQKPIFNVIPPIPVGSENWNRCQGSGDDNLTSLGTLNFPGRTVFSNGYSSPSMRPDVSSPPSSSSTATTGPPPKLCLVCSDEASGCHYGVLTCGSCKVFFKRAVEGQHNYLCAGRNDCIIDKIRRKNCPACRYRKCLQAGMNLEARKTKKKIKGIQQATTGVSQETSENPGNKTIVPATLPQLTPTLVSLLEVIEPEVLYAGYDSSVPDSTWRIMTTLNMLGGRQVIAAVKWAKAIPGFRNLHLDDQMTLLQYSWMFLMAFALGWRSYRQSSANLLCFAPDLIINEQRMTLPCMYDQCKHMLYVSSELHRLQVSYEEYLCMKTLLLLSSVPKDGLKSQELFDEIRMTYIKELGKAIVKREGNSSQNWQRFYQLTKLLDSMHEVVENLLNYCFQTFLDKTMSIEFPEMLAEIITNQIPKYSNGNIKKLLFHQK

[7] = target: Glucocorticoid receptor (Homo sapiens) (UniProt P04150); test: GR-EFC Redistribution (AID 451; calls by dose curve; note: potency is the fitted concentration of half-maximal effect); details: CHO-K1 GR-EFC translocation, beta-gal luminescence, 2 h
Outline: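 Translocation of GR-ED fusion to nuclear EA restores b-gal, read by luminescence after 1 h room-temperature detection. Engineered CHO-K1 biosensor cells, 1,000/well, exposed 2 h at 37 C to titrations up to 46 uM final.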

[8] = target: Mitogen-activated protein kinase 10 (Mus musculus) (UniProt Q61831); test: JNK3 AlphaScreen Assay (AID 530); details: JNK3 lysate, c-Jun phosphorylation; series mostly up to 57.1 µM;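 note: kinase came from lysate of stimulated human HepG2 cells; signal reports phosphorylation of biotinylated GST-cJun 1-79 at Ser73 with 10 µM ATP; % is set by controls: 0 for no effect and ±100 for the full control effect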
Outline: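 Room-temperature AlphaScreen kinase assay; pre-activated HepG2 lysate as JNK3 source, biotin-GST-cJun(1-79) substrate, 10 uM ATP, compound 15 min preincubation.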

[9] = target: 3',5'-cyclic-AMP phosphodiesterase 4B (Homo sapiens) (UniProt Q07343); test: qHTS Assay for Inhibitors of PDE-IV (AID 607; active = well fitted activation curve with a large enough effect in the main read-out, with a control signal flat, not every such curve was filed as active; note: % of control where 0% means no effect); details: HEK293 ACTOne CNG channel cells, membrane potential fluorescence; series mostly up to 22.9 µM
Chain of 3',5'-cyclic-AMP phosphodiesterase 4B (Homo sapiens) (Q07343 whole entry, looked up): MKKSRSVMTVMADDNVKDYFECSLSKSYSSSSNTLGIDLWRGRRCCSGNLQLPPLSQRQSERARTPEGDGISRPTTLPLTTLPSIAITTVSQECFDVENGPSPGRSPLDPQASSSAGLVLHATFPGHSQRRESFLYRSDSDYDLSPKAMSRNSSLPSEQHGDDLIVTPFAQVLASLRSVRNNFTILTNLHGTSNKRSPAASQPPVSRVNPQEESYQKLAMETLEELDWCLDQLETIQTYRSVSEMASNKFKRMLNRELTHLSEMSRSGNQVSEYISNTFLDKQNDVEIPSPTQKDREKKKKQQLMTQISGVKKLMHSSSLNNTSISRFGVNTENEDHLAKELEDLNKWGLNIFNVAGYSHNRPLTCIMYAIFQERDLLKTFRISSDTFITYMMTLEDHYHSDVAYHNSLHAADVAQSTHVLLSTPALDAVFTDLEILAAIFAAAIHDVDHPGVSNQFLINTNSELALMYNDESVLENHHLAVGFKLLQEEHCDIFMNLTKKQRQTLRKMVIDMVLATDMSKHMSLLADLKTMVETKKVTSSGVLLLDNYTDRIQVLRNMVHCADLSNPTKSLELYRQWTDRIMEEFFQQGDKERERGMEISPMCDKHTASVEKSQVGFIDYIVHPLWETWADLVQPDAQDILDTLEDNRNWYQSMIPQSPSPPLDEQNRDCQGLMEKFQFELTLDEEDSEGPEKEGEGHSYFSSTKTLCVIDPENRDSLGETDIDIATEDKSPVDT
Outline: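 ACTOne HEK293 cells carry a modified cAMP-gated CNG channel and express endogenous PDE4; plated 1000 cells/well, compounds up to 22.9 uM final. Membrane-potential dye fluorescence (ex 535/em 590) was read; parental cells received 10 uM forskolin + 100 uM RO 20-1724.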

[10] = target: Cytochrome P450 2C9 (Homo sapiens) (UniProt P11712); test: qHTS Assay for Inhibitors and Substrates of Cytochrome P450 2C9 (AID 883; active = well fitted curve in the direction sought with a large enough effect; an effect the other way counts as inactive or inconclusive; note: nearly all actives have a fitted effect of over 60% in size; note: potency is the fitted concentration of half-maximal effect); details: recombinant CYP2C9, luciferin-H luminescence, 60 min; series mostly up to 57.1 µM
Chain of Cytochrome P450 2C9 (Homo sapiens) (P11712 whole entry, looked up): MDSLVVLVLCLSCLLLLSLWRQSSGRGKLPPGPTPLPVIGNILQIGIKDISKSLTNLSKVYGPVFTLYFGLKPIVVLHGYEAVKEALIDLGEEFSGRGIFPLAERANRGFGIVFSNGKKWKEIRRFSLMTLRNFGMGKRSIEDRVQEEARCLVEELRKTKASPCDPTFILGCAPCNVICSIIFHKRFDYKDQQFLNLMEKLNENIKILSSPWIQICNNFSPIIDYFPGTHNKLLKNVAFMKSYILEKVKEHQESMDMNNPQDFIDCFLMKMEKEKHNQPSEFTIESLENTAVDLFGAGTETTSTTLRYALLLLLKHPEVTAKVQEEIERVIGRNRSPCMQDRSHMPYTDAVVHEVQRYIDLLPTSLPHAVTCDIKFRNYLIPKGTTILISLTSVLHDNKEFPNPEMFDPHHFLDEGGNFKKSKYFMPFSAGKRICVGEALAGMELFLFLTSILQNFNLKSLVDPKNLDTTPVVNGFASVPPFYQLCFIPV
Outline: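 Luminescent read-out of deoxyluciferin hydroxylation, normalized to 57uM sulphaphenazole (AC100). Reaction: 10nM enzyme, 100uM Luciferin-H (equal to KM), 25mM KPO4, 10 min compound preincubation, then 60 min with NADPH regeneration, both at 37C.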

[11] = target: Cytochrome P450 3A4 (Homo sapiens) (UniProt P08684); test: qHTS Assay for Activators of Cytochrome P450 3A4 (AID 885; active = well fitted curve in the direction sought with a large enough effect; an effect the other way counts as inactive or inconclusive; note: nearly all actives have a fitted effect of over 65% in size); details: recombinant CYP3A4, Luciferin-PPXE luminescence, 60 min; series mostly up to 57.1 µM
Chain of Cytochrome P450 3A4 (Homo sapiens) (P08684 whole entry, looked up): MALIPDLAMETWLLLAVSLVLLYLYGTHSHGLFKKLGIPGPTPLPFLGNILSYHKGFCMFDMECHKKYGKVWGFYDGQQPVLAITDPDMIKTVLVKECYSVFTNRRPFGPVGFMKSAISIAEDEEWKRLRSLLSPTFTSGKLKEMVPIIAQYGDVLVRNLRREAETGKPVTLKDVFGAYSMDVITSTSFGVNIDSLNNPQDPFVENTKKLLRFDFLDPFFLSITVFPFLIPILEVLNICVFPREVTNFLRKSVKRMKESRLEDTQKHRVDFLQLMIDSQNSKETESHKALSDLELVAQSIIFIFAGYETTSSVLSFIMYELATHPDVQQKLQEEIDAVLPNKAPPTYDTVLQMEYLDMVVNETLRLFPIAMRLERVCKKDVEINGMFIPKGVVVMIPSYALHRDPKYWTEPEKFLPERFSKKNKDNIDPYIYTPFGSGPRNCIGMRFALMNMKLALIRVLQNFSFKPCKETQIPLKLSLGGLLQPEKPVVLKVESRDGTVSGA
Outline: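 20nM CYP3A4 + 25uM Luciferin-PPXE (=KM), 200mM KPO4; cpd 10 min RT; NADPH regen, 60 min RT; stop w/ detection buffer, 20 min; luminescence. Normalized to 57 uM ketoconazole.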

[12] = Primary qHTS for small molecule stabilizers of the endoplasmic reticulum resident proteome: Secreted ER Calcium Modulated Protein (SERCaMP) assay (AID 1508630; active = well fitted curve in the direction sought with a large enough effect; an effect the other way counts as inactive or inconclusive; note: % is set by controls: 0 for no effect and ±100 for the full control effect); details: SH-SY5Y GLuc-SERCaMP (Gaussia luciferase released on ER calcium loss) secretion, thapsigargin, luminescence; series mostly up to 38.4 µM
Outline: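 GLuc-SERCaMP-expressing SH-SY5Y cells, pretreated 16 h with compound, are challenged with thapsigargin to empty ER calcium stores; after 4 h, coelenterazine is added directly to the medium and luminescence is imaged.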

[13] = qHTS Assay for Identification of Small Molecule Agonists for Hypoxia Response Element Signaling Pathway (AID 914; active = well fitted activation curve with a large enough effect in the signal ratio, with a control signal flat, not every such curve was filed as active; the % refers to the signal ratio; note: % of control where 0% means no effect); details: ME-180 (cervical carcinoma) HRE-bla reporter, beta-lactamase ratio, CoCl2, 17 h; activation: hits give high values
Outline: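 Read-out: CCF4 FRET ratio of 460nm to 530nm emission (excitation 405nm) after 2.5 hours at room temperature, taken from HRE-bla ME-180 cells that had been exposed to compound and EC50 CoCl2 for 17 hours.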

[14] = target: Cytochrome P450 3A4 (Homo sapiens) (UniProt P08684); test: qHTS Assay for Inhibitors and Substrates of Cytochrome P450 3A4 (AID 884; active = well fitted curve in the direction sought with a large enough effect; an effect the other way counts as inactive or inconclusive; note: nearly all actives have a fitted effect of over 50% in size; note: potency is the fitted concentration of half-maximal effect); details: recombinant CYP3A4, Luciferin-PPXE luminescence; series mostly up to 57.1 µM
Outline: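 20 nM human CYP3A4 with 25 uM Luciferin-PPXE (at KM) in 200 mM KPO4, preincubated 10 min with compound; NADPH regeneration started a 60 min RT reaction. Luciferin detected by luminescence, normalized to 57 uM ketoconazole as full inhibition.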

[15] = target: Cytochrome P450 2C19 (Homo sapiens) (UniProt P33261); test: qHTS Assay for Inhibitors and Substrates of Cytochrome P450 2C19 (AID 899; active = well fitted curve in the direction sought with a large enough effect; an effect the other way counts as inactive or inconclusive; note: potency is the fitted concentration of half-maximal effect; nearly all actives have a fitted effect of over 60% in size); details: recombinant CYP2C19, luciferin-H EGE luminescence; series mostly up to 57.1 µM
Chain of Cytochrome P450 2C19 (Homo sapiens) (P33261 whole entry, looked up): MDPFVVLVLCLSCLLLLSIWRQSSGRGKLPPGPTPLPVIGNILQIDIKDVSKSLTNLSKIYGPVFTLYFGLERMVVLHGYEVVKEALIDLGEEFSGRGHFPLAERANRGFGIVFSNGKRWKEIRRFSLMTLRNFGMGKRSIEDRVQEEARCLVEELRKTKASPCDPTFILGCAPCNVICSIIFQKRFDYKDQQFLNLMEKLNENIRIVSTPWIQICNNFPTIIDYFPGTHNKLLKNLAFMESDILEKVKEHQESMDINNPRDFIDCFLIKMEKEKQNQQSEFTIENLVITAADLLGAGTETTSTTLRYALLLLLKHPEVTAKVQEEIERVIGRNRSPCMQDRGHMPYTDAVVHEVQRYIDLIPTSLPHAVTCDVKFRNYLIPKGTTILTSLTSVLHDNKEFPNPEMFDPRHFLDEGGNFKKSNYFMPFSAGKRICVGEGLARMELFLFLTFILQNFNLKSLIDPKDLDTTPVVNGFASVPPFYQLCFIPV
Outline: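 Luminescence readout of luciferin formed from 10uM Luciferin-H EGE (KM level) by 5 nM CYP2C19 in 50mM KPO4. 60 min NADPH-driven reaction at 37C after 10 min compound preincubation; data scaled to 57uM ketoconazole inhibition.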

COc1ccc(-n2c(=O)c(-c3cn(C)c4ccccc34)nc3cncnc32)cc1
active: Potency [3] 0.316 µM
inactive: Potency [1] > 11.4 µM | activity change, negative = inhibition [2] -24.9% | activity change, negative = inhibition [4] 6.02% | activity, negative = inhibition [5] -19.8% | Potency [6] > 9.22 µM | Potency [7] > 46 µM | Potency [8] | Potency [9] | Potency [10] | Potency [11] | outcome [12]

O=c1c(CCc2ccccc2)nc2cncnc2n1C1CC1
inactive: Potency [1] > 11.4 µM | activity change, negative = inhibition [2] -0.738% | activity change, negative = inhibition [4] -8.26% | activity, negative = inhibition [5] -4.39% | Potency [6] > 9.22 µM | Potency [7] > 46 µM | Potency [8] | Potency [9] | Potency [11] | activation [13] 6.89% | outcome [12]
active: Potency [3] 6.31 µM

Cn1c(=O)c(-c2ccc(F)cc2)nc2cnc(Oc3ccccc3)nc21
active: Potency [3] 0.316 µM
inactive: Potency [1] > 11.4 µM | activity change, negative = inhibition [2] 14.3% | activity change, negative = inhibition [4] 5.5% | activity, negative = inhibition [5] -0.989% | Potency [6] > 9.22 µM | Potency [7] > 46 µM | Potency [8] | Potency [9] | Potency [14] | outcome [12]

O=c1cnc2cnc(N3CCOCC3)nc2n1Cc1ccc(F)cc1
inactive: Potency [1] > 11.4 µM | activity change, negative = inhibition [2] -5.88% | activity change, negative = inhibition [4] -6.28% | activity, negative = inhibition [5] 6.58% | Potency [6] > 9.22 µM | Potency [7] > 46 µM | Potency [8] | Potency [9] | Potency [11] | outcome [12]
active: Potency [3] 3.98 µM | Potency [15] 3.98 µM

Cc1nc2cnc(Nc3ccccc3)nc2n(Cc2cccs2)c1=O
inactive: Potency [1] > 11.4 µM | activity change, negative = inhibition [2] 6.83% | activity change, negative = inhibition [4] 31.1% | activity, negative = inhibition [5] 10.1% | Potency [6] > 9.22 µM | Potency [7] > 46 µM | Potency [8] | Potency [9] | Potency [11] | outcome [12]
active: Potency [3] 1.58 µM | Potency [14] 7.94 µM

COc1ccc(-n2c(=O)c(C)nc3cncnc32)cc1
active: Potency [14] 5.01 µM
inactive: Potency [1] > 11.4 µM | activity change, negative = inhibition [2] -7.74% | Potency [3] | activity change, negative = inhibition [4] 7.82% | activity, negative = inhibition [5] -15.1% | Potency [6] > 9.22 µM | Potency [7] > 46 µM | Potency [8] | Potency [9] | Potency [11] | outcome [12]

COCCn1c(=O)c(-c2ccc(F)cc2)nc2cncnc21
active: Potency [3] 0.501 µM
inactive: Potency [1] > 11.4 µM | activity change, negative = inhibition [2] -7.99% | activity change, negative = inhibition [4] 1.81% | activity, negative = inhibition [5] 2.35% | Potency [6] > 9.22 µM | Potency [7] > 46 µM | Potency [8] | Potency [9] | Potency [11] | activation [13] 3.14% | outcome [12]

O=c1c(-c2ccccc2)nc2cncnc2n1C1CC1
active: Potency [3] 2 µM
inactive: Potency [1] > 11.4 µM | activity change, negative = inhibition [2] -14.9% | activity change, negative = inhibition [4] 6.76% | activity, negative = inhibition [5] 8.37% | Potency [6] > 9.22 µM | Potency [7] > 46 µM | Potency [8] | outcome [12]

O=c1cnc2cnc(Oc3cccc(Cl)c3)nc2n1C1CC1
inactive: Potency [1] > 11.4 µM | activity change, negative = inhibition [2] -27.3% | activity change, negative = inhibition [4] 0.268% | activity, negative = inhibition [5] -9.7% | Potency [6] > 9.22 µM | Potency [7] > 46 µM | Potency [8] | Potency [9] | outcome [12]
active: Potency [3] 2.51 µM | Potency [10] 6.31 µM

COCCn1c(=O)c(-c2ccc(Cl)cc2)nc2cncnc21
active: Potency [3] 0.2 µM
inactive: Potency [1] > 11.4 µM | activity change, negative = inhibition [2] -10.8% | activity change, negative = inhibition [4] 9.96% | activity, negative = inhibition [5] 1.43% | Potency [6] > 9.22 µM | Potency [7] > 46 µM | Potency [8] | Potency [9] | Potency [11] | outcome [12]

COc1ncc2ncc(=O)n(CCC#N)c2n1
active: Potency [3] 20 µM
inactive: Potency [1] > 11.4 µM | activity change, negative = inhibition [2] 1.28% | activity change, negative = inhibition [4] -1.77% | activity, negative = inhibition [5] -9.79% | Potency [6] > 9.22 µM | Potency [7] > 46 µM | Potency [8] | Potency [9] | outcome [12]

Cn1c(=O)c(-c2ccc(F)cc2)nc2cncnc21
active: Potency [3] 0.158 µM
inactive: Potency [1] > 11.4 µM | activity change, negative = inhibition [2] -16.1% | activity change, negative = inhibition [4] -1.33% | activity, negative = inhibition [5] -0.562% | Potency [6] > 9.22 µM | Potency [7] > 46 µM | Potency [8] | Potency [9] | Potency [11] | outcome [12]

Cc1nc2cnc(Oc3ccccc3)nc2n(CCC#N)c1=O
inactive: Potency [1] > 11.4 µM | activity change, negative = inhibition [2] -21.9% | activity change, negative = inhibition [4] -8.6% | activity, negative = inhibition [5] -6.56% | Potency [6] > 9.22 µM | Potency [7] > 46 µM | Potency [8] | Potency [9] | Potency [11] | outcome [12]
active: Potency [3] 20 µM

N#Cc1cccc(-c2nc3cnc(Nc4ccccc4)nc3n(C[C@H]3CCCO3)c2=O)c1
active: Potency [3] 2 µM
inactive: Potency [1] > 11.4 µM | activity change, negative = inhibition [2] -18.6% | activity change, negative = inhibition [4] -9.05% | activity, negative = inhibition [5] -7.94% | Potency [6] > 9.22 µM | Potency [7] > 46 µM | Potency [8] | Potency [9] | outcome [12]
